# Compounds without any hit were thinned out: in the full panel of roughly 79,000, 15% have a hit. A number with no mark means an inactive call. Calls of active or inactive are those of the source. No stated cut-off is given here; in the data, active means growth inhibition above about 70%; inactive means the rest.
# Key:
# [1] = NCI Yeast Anticancer Drug Screen. Data for the rad50 strain (AID 155);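 further: 0% = growth of vehicle-only cultures of the same strain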; details: S. cerevisiae rad50 strain growth inhibition, stronger effect = higher value
# Outline: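 Genetically altered yeast (DNA repair pathway); compound treatment; growth inhibition vs vehicle ctrl.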
# [2] = NCI Yeast Anticancer Drug Screen. Data for the mec2-1 strain (AID 157); details: S. cerevisiae mec2-1 strain, stronger effect = higher value
# Outline: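 Readout is yeast growth inhibition, normalised to vehicle-treated controls, in the mec2-1 strain exposed to compound.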
# [3] = NCI Yeast Anticancer Drug Screen. Data for the sgs1 mgt1 strain (AID 161);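 further: 0% = growth of cultures given vehicle only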; details: S. cerevisiae sgs1 mgt1 strain, stronger effect = higher value
# Outline: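 Growth of a repair-deficient yeast mutant was monitored after compound treatment and expressed as inhibition relative to vehicle-treated cultures.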
# [4] = NCI Yeast Anticancer Drug Screen. Data for the cln2 rad14 strain (AID 165);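 further: 0% = growth equal to vehicle treated cultures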; details: S. cerevisiae cln2 rad14 strain, stronger effect = higher value
# Outline: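 Relative to vehicle controls, growth inhibition of compound-treated cln2 rad14 yeast was recorded.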
# [5] = NCI Yeast Anticancer Drug Screen. Data for the bub3 strain (AID 167); details: S. cerevisiae bub3 mutant strain, stronger effect = higher value
# Outline: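 Yeast carrying a defined mutation is treated with each compound, and growth is compared with that of vehicle-exposed cells to give inhibition.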
# [6] = NCI Yeast Anticancer Drug Screen. Data for the mlh1 rad18 strain (AID 175); details: S. cerevisiae mlh1 rad18 strain growth inhibition, stronger effect = higher value
# Outline: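 Test agents were incubated with a yeast strain of defined genotype (DNA damage repair defect). Inhibition of growth was derived by comparison with vehicle-exposed cultures.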
# [7] = at 5.0 µM (retest, dose inferred, filed as 0.5)
# [8] = at 50.0 µM (retest, dose inferred, filed as 5.0)
SMILES,"growth inhibition [1, 7]","growth inhibition [1, 8]",growth inhibition ([1]; at 50.0 µM),"growth inhibition [2, 7]","growth inhibition [2, 8]",growth inhibition ([2]; at 50.0 µM),"growth inhibition [3, 7]","growth inhibition [3, 8]",growth inhibition ([3]; at 50.0 µM),"growth inhibition [4, 7]","growth inhibition [4, 8]",growth inhibition ([4]; at 50.0 µM),"growth inhibition [5, 7]","growth inhibition [5, 8]",growth inhibition ([5]; at 50.0 µM),"growth inhibition [6, 7]","growth inhibition [6, 8]",growth inhibition ([6]; at 50.0 µM)
CN1C(=O)CCCCCCCCCCSc2ccccc21,7%,97% (active),99% (active),8%,99% (active),99% (active),4%,97% (active),99.2% (active),7%,99% (active),96.7% (active),16%,98% (active),98.3% (active),6%,98% (active),98.8% (active)
O=C(O)CCCCCCCCC(=O)CCl,9%,97% (active),98.8% (active),23%,99% (active),99.5% (active),29%,98% (active),99% (active),14%,98% (active),97.5% (active),48%,98% (active),99.5% (active),38%,98% (active),99.2% (active)
CC(C)C(=O)N1Cc2cc(Cl)cc(Cl)c2OC(=O)c2ccccc21,18%,3%,71% (active),-1%,17%,36.1%,-13%,3%,43.6%,32%,47%,48.7%,19%,28%,52.9%,4%,11%,57.9%
O=C(N/N=C/c1ccccc1[O-])c1ccccc1O.O=C(N/N=C/c1ccccc1[O-])c1ccccc1O.[Mn+2],48%,99% (active),99.2% (active),39%,98% (active),99.8% (active),63%,100% (active),97.7% (active),28%,99% (active),99% (active),48%,99% (active),99.6% (active),40%,99% (active),97.8% (active)
c1cnc2ccc3c4cccnc4ccc3c2c1,12%,95% (active),96.8% (active),0%,75% (active),75% (active),7%,81% (active),61.3%,-17%,67%,59.5%,2%,66%,75.8% (active),1%,89% (active),80.4% (active)
O=C(CCCN1CCC2(CC1)CC(c1ccccc1)OC2=O)c1ccc(F)cc1 (configuration not stated),48%,76% (active),86.3% (active),33%,65%,87.9% (active),44%,87% (active),94.7% (active),41%,84% (active),89.8% (active),39%,90% (active),95.2% (active),34%,63%,95.9% (active)
CN(C)c1ccc(/C=C(\NC(=O)c2ccccc2)c2nc3ccccc3s2)cc1,35%,96% (active),97.1% (active),20%,97% (active),97.2% (active),61%,97% (active),98% (active),17%,95% (active),97.3% (active),37%,97% (active),95% (active),27%,96% (active),97% (active)
O=[N+]([O-])c1ccc(O)c(C2CCCCC2)c1,72% (active),98% (active),99.5% (active),67%,99% (active),99.2% (active),62%,99% (active),99.7% (active),64%,99% (active),99.5% (active),79% (active),98% (active),100% (active),87% (active),99% (active),99% (active)
O=C(Nc1cccc(C(F)(F)F)c1)C(Cl)=C(Cl)Cl,12%,99% (active),98.5% (active),-1%,98% (active),98.8% (active),0%,98% (active),98.5% (active),-8%,99% (active),97.8% (active),0%,98% (active),98.5% (active),-2%,99% (active),98.7% (active)
CC(=O)O/N=C1/CCC2C3CC=C4CC(OC(C)=O)CCC4(C)C3CCC12C (configuration not stated),0%,69%,68.8%,16%,93% (active),71.5% (active),8%,89% (active),89.9% (active),-1%,87% (active),85% (active),-7%,74% (active),41.5%,34%,93% (active),77.1% (active)
C1CCC2CC3(CCNCC3)CCC2C1 (configuration not stated),14%,55%,75.2% (active),9%,55%,55.4%,16%,79% (active),88.4% (active),12%,82% (active),83.7% (active),11%,66%,86.8% (active),9%,73% (active),92% (active)
Clc1nc2cc3nc(Cl)c(Cl)nc3cc2nc1Cl,18%,71% (active),21.2%,24%,93% (active),16.3%,14%,24%,36.4%,26%,23%,30.1%,17%,30%,15.6%,29%,91% (active),-1.2%
CCN(CC)C(=S)N/N=C/c1cc(OC)ccc1O,-15%,65%,69.9%,-43%,93% (active),73.2% (active),-33%,95% (active),62.4%,-6%,62%,53.5%,-38%,84% (active),61.5%,-30%,78% (active),26.6%
N#CC(C#N)=C/C=C/c1c(Cl)cccc1Cl,7%,41%,71.2% (active),15%,58%,46.9%,11%,78% (active),58.9%,29%,68%,76.8% (active),25%,79% (active),69.6%,8%,66%,57.1%
O=C(O)C1OC(Oc2ccc3oc4ccccc4c(=O)c3c2)C(O)C(O)C1O (configuration not stated),-23%,91% (active),48.8%,3%,33%,40.2%,-1%,48%,30.8%,4%,15%,56.5%,10%,64%,47.1%,7%,39%,57.9%
CCCCCCCCC/C=C1\CCC(CN(C)C)C1=O (configuration not stated),-26%,88% (active),89.4% (active),-36%,98% (active),93% (active),-28%,91% (active),90.8% (active),-6%,96% (active),89.6% (active),-24%,97% (active),89.5% (active),-27%,97% (active),88.8% (active)
O=C1c2ccccc2C(=O)N1/N=C\c1ccccc1[N+](=O)[O-],1%,75% (active),89% (active),-2%,41%,4.9%,3%,96% (active),-3.8%,-5%,32%,-29.1%,-3%,85% (active),3.75%,-3%,93% (active),0.5%
Fc1ccc(NC2=NCCN=C(Nc3ccc(F)cc3)SS2)cc1,0%,70% (active),85% (active),6%,66%,86.5% (active),4%,69%,86% (active),-9%,77% (active),69.8%,6%,76% (active),88% (active),29%,85% (active),80.8% (active)
O=[N+]([O-])c1ccc(NS(=O)(=O)c2ccc(Cl)c(Cl)c2Cl)c([N+](=O)[O-])c1,22%,18%,78.2% (active),24%,21%,42.1%,31%,38%,81% (active),16%,25%,45.1%,11%,10%,7.15%,22%,20%,75.2% (active)
